tim23-1 inh = growth inhibitors of tim23-1 mutant yeast, primary screen, luminescence, uHTS. AID 463212, 2010. actives 1.3% (n = 330,000). S. cerevisiae tim23-1 growth, BacTiter-Glo luminescence, 24 h. inhibition, % at 20 µM;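 active = growth inhibition of the mutant yeast at or above 50%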;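 note: temperature-sensitive mutant grown at 25 °C; plate controls were DMSO-treated mutant yeast for no effect and medium wells lacking yeast for full effect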
Rce1 inh = yeast Rce1p protease inhibitors, primary screen, biochemical, fluorescence, cell-free homogeneous; actives 0.27% (n = 290,000); CAAX prenyl protease 2 (Saccharomyces cerevisiae (strain ATCC 204508 / S288c)), Q03530; AID 2563, 2010; calls only; yeast membranes, quenched prenylated peptide cleavage fluorescence;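 active = fall in fluorescence gain of 50% or more versus controls, with final raw signal at or below 3038400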;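 note: plate controls were neutral control wells for no effect and wells lacking membranes for full effect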
Target sequence (Q03530 whole entry, looked up): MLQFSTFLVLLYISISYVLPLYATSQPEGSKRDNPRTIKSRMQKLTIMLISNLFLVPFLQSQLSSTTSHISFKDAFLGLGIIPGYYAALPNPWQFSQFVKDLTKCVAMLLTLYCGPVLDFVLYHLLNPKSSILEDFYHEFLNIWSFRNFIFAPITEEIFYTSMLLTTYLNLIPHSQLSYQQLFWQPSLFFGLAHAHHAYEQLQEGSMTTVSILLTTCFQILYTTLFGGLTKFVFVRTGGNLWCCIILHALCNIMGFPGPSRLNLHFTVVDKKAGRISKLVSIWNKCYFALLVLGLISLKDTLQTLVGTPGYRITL
TIM10 inh = growth inhibitors of isogenic TIM10 control yeast, primary screen, counter-screen for tim10-1 yeast inhibitor project, luminescence, uHTS | inhibition, % at 10 µM | S. cerevisiae TIM10 strain growth, BacTiter-Glo luminescence, 24 h | AID 463195, 2010 | actives 1.4% (n = 330,000);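 active = inhibition of 40% or more at the single tested concentration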;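 note: wild-type TIM10 isogenic control strain grown at permissive 25 °C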
PfHsp90 set2 = growth inhibition of PfHsp90-expressing yeast, primary screen, antimalarial PfHsp90 inhibitor project, S. cerevisiae, BacTiter-Glo luminescence, single point, set 2. inhibition, % at 9.4 µM. actives 0.32% (n = 310,000). BacTiter-Glo ATP, 48 h; yeast lacking PDR1 and PDR3 efflux regulators. AID 504621, 2011;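 active = every replicate shows inhibition above about 80%, whatever the replicate mean, limit read from the data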;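 note: 0% = DMSO neutral controls and 100% = 20 µM radicicol positive controls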
tim10-1 inh = growth inhibitors of tim10-1 mutant yeast, primary screen, luminescence, uHTS. S. cerevisiae tim10-1 ts strain growth, BacTiter-Glo, 24 h. inhibition, % at 20 µM. actives 2.2% (n = 330,000). AID 463190, 2010;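 active = inhibition of at least 40%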;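 note: mutant grown at 25 °C; 0% = DMSO wells with yeast and 100% = wells holding no yeast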
tim10-1 confirm = growth inhibitors of tim10-1 mutant yeast, confirmation, single concentration, luminescence, S. cerevisiae. S. cerevisiae tim10-1 ts strain growth, BacTiter-Glo, 24 h. actives 56% (n = 7,400). shares compounds with tim10-1 inh. AID 463213, 2010. inhibition, % at 20 µM;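 active = inhibition of yeast growth at or above a set limit in either of two repeat tests at 20 µM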;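 note: tim10-1 mutant grown at permissive 25 °C to find synthetic lethal compounds; 0% = DMSO yeast wells and 100% = medium wells without yeast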
The depositor's hits bear a star; i = inactive; nt = no result given; + = active, no number. In the library only some 3.7% were active in any assay of this set; here they are far more common.

SMILES	tim23-1 inh	Rce1 inh	TIM10 inh	PfHsp90 set2	tim10-1 inh	tim10-1 confirm
Cc1ccc(OCCn2cnc3cc([N+](=O)[O-])ccc3c2=O)cc1	18	i	26	39	46*	22
Cc1cccc(C(=O)Nc2ccccc2C(=O)OCC(=O)Nc2ccc(C#N)cc2)c1	20	i	38	8	43*	11
CC(C)(C)c1ccc(-c2nc(N)nc(N)n2)cc1	11	i	16	nt	8	nt
CCCCCn1c(-c2ccco2)nc2nc3ccccc3nc21	40	i	33	3	13	nt
O=C(c1ccc(CS(=O)Cc2ccc(Cl)cc2)o1)N1CCN(c2cccc(Cl)c2)CC1 (configuration not stated)	10	i	17	-20	40*	0
NS(=O)(=O)c1ccc(NCc2ccccc2OCc2ccc(F)cc2)cc1	38	i	9	nt	44*	19
CC(=O)c1sc(NC(=O)Cc2c(F)cccc2Cl)nc1C	35	i	27	-2	26	nt
Cc1cccc2[nH]c3c(N4CCC5(CC4)OCCO5)ncnc3c12	33	+	22	nt	51*	32*
COc1ccc(C(=O)Nc2ccc3c(c2)nc(CN2CCCC2)n3C)cc1	1	i	12	nt	9	nt
C#CCOCCOCCOCCNc1nc(N2CCN(C(=O)[C@H](CCCCN)n3cc([C@@H](N)CO)nn3)CC2)nc(N2CCN(C(=O)[C@H](Cc3cc4ccccc4[nH]3)n3cc([C@@H](N)CO)nn3)CC2)n1	11	nt	7	nt	2	nt
O=C(CC1C(=O)NCCN1Cc1cccc(Oc2ccccc2)c1)NCCc1cscn1 (configuration not stated)	20	i	16	-15	42*	28
O=C(COc1ccc(Cl)cc1Cl)NC(=O)NC1CCCC1	49	nt	12	nt	35	nt
CN(C(=O)COC(=O)c1ccccc1OCc1ccc(Cl)cc1)c1c(N)n(Cc2ccccc2)c(=O)[nH]c1=O	-11	i	-75	nt	-11	nt
O=C(N/N=C/c1ccc([N+](=O)[O-])o1)C(O)c1ccccc1 (configuration not stated)	6	i	3	-6	-8	nt
O=C1NC(=O)/C(=C\c2ccccc2Oc2ccc(F)c(F)c2)S1	28	i	19	nt	45*	32*
O=C(N/N=C/c1ccc2c(c1)OCO2)c1ccc2c(c1)OCCO2	29	i	15	14	-53	nt
CSc1nsc(/C=C/Nc2ccc(C(=O)O)cc2)c1C#N	39	i	28	15	38	nt
CN(Cc1ccccc1)C(=O)CN1C(=O)NC(C)(c2ccc(Cl)cc2)C1=O (configuration not stated)	7	i	15	4	-11	nt
COc1cccc(CC2(CO)CCCN(Cc3ccc(CO)o3)C2)c1 (configuration not stated)	17	i	-4	-14	10	nt
CCCC(C)C(=O)Nc1nc(C)c(-c2csc(Nc3ccc(Cl)cc3)n2)s1 (configuration not stated)	39	i	30	-10	44*	19
C=CCOc1ccc(C(c2c(C(=O)O)[nH]c3ccccc23)c2c(C(=O)O)[nH]c3ccccc23)cc1	1	i	-3	-3	15	nt
COc1ccc(CN(CC2CCCO2)C(=O)c2cc3sccc3n2C)c(OC)c1 (configuration not stated)	22	i	32	-7	45*	29
O=C(O)CSc1cc(C(F)(F)F)nc(-c2ccccn2)n1	3	nt	6	nt	6	nt
CN(C)CCCN(C(=O)c1ccc(C(=O)c2ccccc2)cc1)c1nc2ccc(F)cc2s1	16	i	35	-11	49*	4
COc1ccc(Br)cc1[C@H]1[C@H]2C=CC[C@@H](C)[C@@H]2C(=O)N1Cc1ccccc1	12	i	10	-9	60*	42*
O=C(/C=C/c1ccc(O)cc1)c1ccc(O)cc1O	32	i	30	2	33	nt
